In the supplement of paper PMC3656093:
± gives the standard deviation of the averaged measurements. The full ranking holds about 1,900 compounds; the median of “CD40L-induced NF-kB luciferase activity, plate-corrected, relative to DMSO (0) and IKK inhibitor VII (-100) controls” is about 0.032, and the lowest 2% start at about -26. What follows is part of a selection rich in the lowest values, with near analogues and random picks from the rest.

Test system: BL2-NFkB-Luc
Experiment: CD40L-induced NF-kB luciferase activity, plate-corrected, relative to DMSO (0) and IKK inhibitor VII (-100) controls (% normalized activity); higher = more NF-kB reporter activity (less inhibition)
Settings: 9.4 µM; stimulus: tCD40L 64 ng/ml; 4.5 h
Description: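 BL2 B cells with a stable NF-kB response-element luciferase reporter (BL2-NFkB-Luc), 384-well. Cells were pre-incubated with compound at 9.4 uM for 1 h at 37 C, then stimulated with 64 ng/ml trimerized CD40L for 4.5 h; luciferase was read with Steady-Glo. Signal was normalised per plate in Genedata (median DMSO neutral control = 0, median IKK inhibitor VII at 50 uM = -100) with Assay Median plate-pattern correction; duplicate plates.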

Compound	CD40L-induced NF-kB luciferase activity
COCC(C)NC(=O)c1ccc(CN2CCc3ccccc3C2)cc1 (stereo not drawn)	7.18 ± 5
CC(=O)OCC(=O)[C@@]12OC(C)(C)O[C@@H]1C[C@H]1[C@@H]3C[C@H](F)C4=CC(=O)C=C[C@]4(C)[C@@]3(F)[C@@H](O)C[C@@]12C	-11.4 ± 5.5
CC(=O)C1=C(O)C(=O)N(CC(=O)O)C1c1ccccc1Cl (stereo not drawn)	3.2 ± 3.2
COc1cc(C2CC(=O)NC3=C2C(=O)CC(C)(C)C3)ccc1O (stereo not drawn)	7.59 ± 2.5
COC(=O)C1=C(C)N(C)C(=S)NC1c1ccc(Cl)cc1 (stereo not drawn)	-1.51 ± 7.8
O=C(O)c1cc(-c2ccc3c(c2)OCO3)nc2ccc(Br)cc12	9.08 ± 4
O=C(Nc1ccc(Oc2c(F)c(F)c(F)c(F)c2F)cc1)OC1CCN2Cc3ccccc3N=C12 (stereo not drawn)	-15.2 ± 2.6
CC(C(=O)O)c1ccc(-c2ccccc2)c(F)c1 (stereo not drawn)	2.04 ± 0.53
CC1(C)O[C@@H]2C[C@H]3[C@@H]4C[C@H](F)C5=CC(=O)CC[C@]5(C)[C@H]4[C@@H](O)C[C@]3(C)[C@]2(C(=O)CO)O1	-21.3 ± 0.59
CC1(C)Cc2ccccc2-c2nc(-c3ccccc3)oc(=O)c21	2.15 ± 0.84
CC(=O)Oc1ccc(C2OC(=O)c3ccccc3N2C(C)=O)cc1 (stereo not drawn)	-32.9 ± 1
CCNC(=O)c1c(N)sc2c1CCCCC2	2.16 ± 2.4
CC[C@]1(O)C[C@@H]2CN(CCc3c([nH]c4ccccc34)[C@@](C(=O)OC)(c3cc4c(cc3OC)N(C=O)[C@H]3[C@@](O)(C(=O)OC)[C@H](OC(C)=O)[C@]5(CC)C=CCN6CC[C@]43[C@@H]65)C2)C1	-50.4 ± 4.8
COc1ccc(S(N)(=O)=O)cc1C(N)=O	-2.45 ± 4.3
O=C1[C@@H]2[C@H](Cc3ccc(O)cc3)N[C@]3(C(=O)Nc4ccccc43)[C@@H]2C(=O)N1c1ccc(F)cc1	-2.13 ± 3.5
CC1CNCCN1S(=O)(=O)c1cccc2cnccc12 (stereo not drawn)	-26.1 ± 6.3
O=C(Nc1ccc(N2CCOCC2)cc1)c1ccc(-c2ccccc2[N+](=O)[O-])o1	17.3 ± 0.45
C[C@@H]1C[C@H]2[C@@H]3CCC4=CC(=O)C=C[C@]4(C)[C@@]3(F)[C@@H](O)C[C@]2(C)[C@H]1C(=O)CO	-31.39 ± 0.23
CCOc1ccc(C(NC(C)=O)c2ccc(OC)c(OC)c2)cc1 (stereo not drawn)	4.36 ± 0.088
CCOc1ccc2[nH]c3c(=O)n(CCc4ccc(OC)cc4)cnc3c2c1	-2.8 ± 3.9
O=C(COc1ccc(F)cc1)OCCN1CCOCC1	0.903 ± 1.5
c1ccc2c(c1)CCOC2CNCCCN1CCCCC1 (stereo not drawn)	-0.411 ± 1.1
COc1ccc(NC(=S)N2CCN(CCN3C(=O)c4cccc5cccc(c45)C3=O)CC2)cc1	1.19 ± 0.65

Compound	CD40L-induced NF-kB luciferase activity
O=C(NCCc1c[nH]c2ccccc12)OCCSS(=O)(=O)O	0.55 ± 1.4
OCC1(CCOc2ccccc2)CCN(CCCn2cccn2)CC1	-3.68 ± 2.7
CC(C)Cc1ccc(C(C)C(=O)O)cc1 (stereo not drawn)	2.3 ± 5
CC(C)CC(=O)OC1C(N2CCOCC2)c2c(ccc(/C=C/C(=O)N3CCOCC3)c2O)OC1(C)C (stereo not drawn)	-1.24 ± 1.2
COc1ccc2c(c1)[nH]c1c(=O)n(Cc3ccccn3)cnc12	-0.0285 ± 6.5
COc1ccc2[nH]c(=O)c(CN(C(=O)c3ccco3)C(C)C)cc2c1	0.241 ± 0.71
OC(COCc1ccccc1)CN1CCN(Cc2ccc3c(c2)OCO3)CC1 (stereo not drawn)	-0.97 ± 0.41
COCCn1c(/C=C/c2ccccc2)nc2ccccc21	38.4 ± 2.4
CCc1cc2c(=O)c(-c3nc4ccccc4n3C)coc2c(CN2CCN(C)CC2)c1O	-3.98 ± 2.5
CN(C)CCOc1ccccc1Cc1ccccc1	0.196 ± 5
C[C@H]1C[C@@H]2[C@H]([C@@H](O)C[C@@]3(C)[C@H]2CC[C@]3(O)C(=O)CO)[C@@]2(C)C=CC(=O)C=C12	-35.94 ± 0.26
Nc1cnn(C2OC(CO)C(O)C2O)c(=O)n1 (stereo not drawn)	6.46 ± 4.2
CCOc1cc(C)cc2oc(=O)cc(-c3ccccc3)c12	3.93 ± 4.9
C[C@]12CC[C@H]3[C@@H](CCC4=CC(=O)CC[C@@]43C)[C@@H]1CC[C@@H]2C(=O)CO	-4.85 ± 1.2
COc1ccc(CN2CCC(=O)NC2=O)cc1	4.64 ± 6
COC(=O)CSc1nc2ccc(N)cc2s1	0.507 ± 4.2
CC(C)[C@H]1CN(C)CCN1Cc1cn(C)nc1-c1cccc(Cl)c1	2.03 ± 0.42
Cc1ccc(C(=O)COC(=O)c2cnccn2)cc1[N+](=O)[O-]	0.896 ± 2.4
Fc1ccc(-c2cc(-c3ccccc3)nc(-n3cccn3)n2)cc1	-4.51 ± 1.4
COc1cccc(NC(=O)C2CC(=O)OC23CCOC(C)(C)C3)c1 (stereo not drawn)	4.32 ± 4.7
COC(=O)c1ccc(COc2ccc3c(C)c(C)c(=O)oc3c2C)o1	-0.554 ± 5
COc1cc(NC(=O)COc2ccccc2)c(OC)cc1NC(C)=O	2.35 ± 11
COc1ccc(OCc2cccc(C(=O)NN)c2)cc1	-59.1 ± 2.2

Compound	CD40L-induced NF-kB luciferase activity
COc1cccc(OC)c1C(=O)Nc1nc2ccc([N+](=O)[O-])cc2s1	3.34 ± 5.3
COc1ccccc1N1C(=O)C2CC(C)=C(C)CC2C1=O (stereo not drawn)	-4.81 ± 2.4
O=C1c2ccccc2C2(c3ccccc3)NCCN12 (stereo not drawn)	1.37 ± 7
COc1ccc2oc(=O)c(-c3nc(C)cs3)cc2c1	82.6 ± 9.2
O=C1CCCCCN1Cc1ccccc1	3.92 ± 5.3
O=C(CCCN1C(=O)/C(=C\c2cccc(Br)c2)SC1=S)Nc1cccnc1	-2.47 ± 4.1
O=C(/C=C/c1ccco1)Nc1ccccc1C(=O)O	1.64 ± 1.8
O=C(NCCC(c1ccccc1)c1ccco1)c1cccs1 (stereo not drawn)	24.9 ± 2.2
Cc1c(OCC(=O)NC(Cc2c[nH]c3ccc(O)cc23)C(=O)O)ccc2c3c(c(=O)oc12)CCC3 (stereo not drawn)	2.12 ± 6.2
CCc1cc(=O)oc2cc(OCc3nn[nH]n3)ccc12	-0.362 ± 2.4
Cc1cccc(N2CCN(C(=S)c3ccccc3)CC2)c1	6.51 ± 2.4
C=CCN1C(=O)c2oc3ccccc3c(=O)c2C1c1ccc(O)c(OC)c1 (stereo not drawn)	-0.791 ± 0.32
O=C1OC(Nc2ccc3c(c2)OCO3)c2ccccc21 (stereo not drawn)	-15.2 ± 0.48
COc1ccc(O)c(C(=O)/C=C/c2cc3ccccc3o2)c1	83.3 ± 3.2
Cn1nc(-c2ccc(Cl)cc2)nc2c(=O)n(C)c(=O)nc1-2	-95.22 ± 0.55
COc1ccc2c3c([nH]c2c1)C1(NCC3)C(=O)Nc2ccccc21 (stereo not drawn)	5.33 ± 6.5
CCOC(=O)C(=O)N1CCN(c2ccccc2OC)CC1	-1.99 ± 1.9
O=C(/C=C/c1ccc(F)cc1)N1CC[C@@]2(O)CCCC[C@H]2C1	-1.13 ± 0.88
CC(=O)OC1c2c(ccc3ccc(=O)oc23)OC(C)(C)C1OC(=O)CC(C)C (stereo not drawn)	-3.56 ± 6.5
COc1ccc(CN(CCC(c2ccc(F)cc2)C2CCOC(C)(C)C2)C(=O)c2ccco2)cc1 (stereo not drawn)	-4.2 ± 3.9
C[C@]12CCC(=O)C=C1CC[C@@H]1[C@@H]2CC[C@@]2(C)[C@H]1CC[C@]2(O)C(=O)CO	-8.87 ± 3.8
COc1ccc(CCCC(=O)O)c(C)c1	1.85 ± 1.2
